Most compounds without a hit are left out; they make up all but 5.7% or so of the library.
NPSR antagonist – blocks cAMP signaling of the human neuropeptide S receptor; Q6W5P4; CHO-NPSR cells, cAMP TR-FRET, antagonist mode; Potency, µM (top dose mostly 38.3 µM), for the others: at the top dose activity change, negative = inhibition, hits mostly inhibitors; actives 1% (n = 220,000); further: nearly all actives have a fitted effect of over 50% in size
VP16 counter – counter-screen for ROR gamma inhibitors: Gal4-VP16 reporter; Drosophila S2 Gal4-VP16 UAS-luciferase, luminescence, 20 h; actives 3.5% (n = 310,000); Potency, µM (doses to about 53.6 µM), inactives show at the highest dose activity, negative = inhibition, actives largely listed as inhibitors;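 further: Gal4-VP16 expression switched on by copper sulfate through the metallothionein promoter; nearly all actives have a fitted effect of over 50% in size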
RORg inh – ROR gamma (mouse) transcription inhibition; P51450; Drosophila S2 Gal4-RORgamma UAS-luciferase reporter, 20 h; Potency, µM (titrated, usually from 53.6 µM), inactives show top-dose activity change, negative = inhibition, actives largely listed as inhibitors; actives 5.4% (n = 310,000); further: nearly all actives have a fitted effect of over 60% in size
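Drosophila S2 cells stably expressing Gal4-DBD/mouse RORγ fusion under metallothionein promoter plus UAS-luciferase; compound 1 h, then 700 uM CuSO4 induction for 20 h at ambient temperature; inhibition read as reduced luminescence.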
B2AR arrestin – beta2AR (human) beta-arrestin recruitment activity; beta-arrestin recruitment to beta2AR, cell-based reporter; Potency, µM (top dose mostly 46.1 µM), for inactives: at the top dose activation, hits mostly activators; actives 0.02% (n = 330,000);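 further: 0% = DMSO controls and full agonism = EC100 isoproterenol or metaproterenol; nearly all actives have a fitted effect of over 65% in size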
Target sequence (P07550 whole entry, looked up): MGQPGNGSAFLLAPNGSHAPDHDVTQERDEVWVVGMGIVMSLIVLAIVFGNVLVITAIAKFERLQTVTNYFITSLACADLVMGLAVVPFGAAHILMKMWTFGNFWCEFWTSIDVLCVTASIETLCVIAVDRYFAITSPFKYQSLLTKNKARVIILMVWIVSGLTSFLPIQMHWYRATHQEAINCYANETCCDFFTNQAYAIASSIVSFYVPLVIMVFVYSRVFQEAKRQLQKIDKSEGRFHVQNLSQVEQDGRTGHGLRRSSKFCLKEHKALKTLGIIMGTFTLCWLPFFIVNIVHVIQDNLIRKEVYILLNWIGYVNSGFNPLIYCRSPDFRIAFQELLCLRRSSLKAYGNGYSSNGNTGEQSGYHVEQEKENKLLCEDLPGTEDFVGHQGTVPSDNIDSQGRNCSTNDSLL
* marks the source's active call; other numbers are inactive results; ? = inconclusive; . = not tested or not shown; [ ] = remark or other dose. The call rests on the fitted dose curve; in most records, active means well fitted curve in the direction sought with a large enough effect; inconclusive means small, poorly fitted or top-dose-only effect, or another doubt; inactive means no such curve, though single readings can be large; an effect the other way counts as inactive or inconclusive. Unless noted, on the % scale 0 is the no-effect control and ±100 the full control effect; potency means the concentration at half of the fitted maximal effect.

SMILES	NPSR antagonist	VP16 counter	RORg inh	B2AR arrestin
O=c1c2ccccc2[nH]c(=S)n1CCN1CCCCC1	.	-5%	-16%	5%
Cc1ccc2oc(/N=C(\N)NC(=O)C3CC3)nc2c1	-1%[7.67 µM]	?	7.1µM*	-1%
Cc1cc(C)n(-c2ccc(C(=O)Nc3cccc(S(=O)(=O)N(C)C)c3)cc2)n1	18%	7.1µM*	?	7%
COCCn1c(C)cc(/C=C(\C#N)C(=O)OCC(=O)Nc2ccc(S(N)(=O)=O)cc2)c1C	.	.	.	0%
COc1ccc(N2C(S)=C(C#N)C(=O)NC2c2ccc(OC)c(OC)c2)cc1 (stereo not drawn)	2%	-28%	11µM*	0%
CC(/C=N/Nc1nc(C)cc(C)n1)=C\c1ccc(C(C)C)cc1	-44%	?	11µM*	-1%
N#CC(c1ccc(Cl)cc1)c1c(Cl)cc(-n2ncc(=O)[nH]c2=O)cc1Cl (stereo not drawn)	.	-2%	13%	.
Oc1ccccc1-c1nnc(COc2ccccc2)o1	-7%[46.1 µM]	?	10µM*	-1%
COc1cccc(C(C(=O)NC2CCCC2)N(Cc2cccnc2)C(=O)Cc2cccs2)c1 (stereo not drawn)	.	-5%	34%	0%
Cc1ccc2nc(N(CCCN(C)C)C(=O)c3ccc(S(=O)(=O)N4CCc5ccccc5C4)cc3)sc2c1	.	13µM*	10µM*	6%
CC(=O)OCC1OC(Oc2cc(OC(C)=O)c3c(=O)cc(-c4ccc(OC(C)=O)c(OC(C)=O)c4)oc3c2)C(OC(C)=O)C(OC(C)=O)C1OC(C)=O (stereo not drawn)	.	16µM*	25µM*	.
N#C/C(=C(\O)c1cc(Cl)sc1Cl)c1nc2ccccc2[nH]1	.	?	2.5µM*	0%
COc1ccc(N2C(=S)N=C(Nc3cccc(C)c3)C23CCCCC3)cc1	-12%	6.3µM*	2.2µM*	-1%
CCNc1ncc2nc(C)c(=O)n(C)c2n1	.	-3%	3%	.
CCC(=NCCc1c(C)[nH]c2ccccc12)C1=C(O)CC(c2ccccc2)CC1=O (stereo not drawn)	-55%	-6%	41%	0%
CCCCn1c(NCc2ccc(N(C)C)cc2)nc2ccccc21	58%	13µM*	18%	0%
COc1c2c(cc3c1C(NC(N)=O)[N+](C)(C)CC3)OCO2 (stereo not drawn)	.	-3%	-26%	.
CCc1ccc2c(Cl)c(C(=O)N/N=C/c3c[nH]c4ccccc34)sc2c1	-15%[46.1 µM]	-7%	8.9µM*	0%
NNc1nc(Nc2ccccc2)nc(Nc2ccccc2)n1	-10%	-24%	16µM*	4%
COc1ccc(CNC(=S)NC(C)CCc2ccccc2)cc1 (stereo not drawn)	-18%	14µM*	3.2µM*	0%
Ic1ccc(N2CCN(Cc3c[nH]c4ncccc34)CC2)cc1	-15%[46.1 µM]	.	.	0%
CCC1CCCCN1c1cc(C)nc2cc(-c3cccc(C)c3)nn12 (stereo not drawn)	?	-27%	10µM*	0%
CCCCOC(=O)C(C)c1c(C)[nH]c(=S)[nH]c1=O (stereo not drawn)	?	-7%	-18%	0%
Cc1ccccc1C(=O)NC1CCN(C(=O)Nc2ccccc2Cl)CC1	5%	-8%	-16%	0%
O=C(Nc1nnc(SCC(=O)N2CCOCC2)s1)c1ccccc1Cl	-24%[46.1 µM]	6.3µM*	10µM*	0%
SMILES	NPSR antagonist	VP16 counter	RORg inh	B2AR arrestin
CCN(CC)C(=S)Nc1ccc(OC)cc1	6%	3%	-34%	0%
Cc1ccccc1CN(C)C(=O)c1ccc2ccccc2n1	.	-1%	4%	-2%
CCCCC(=O)N1C/C=C\C(c2ccc(OC)cc2)N(Cc2ccc(F)cc2)C(=O)C1C (stereo not drawn)	.	-4%	42%	.
COc1cc(/C=C2\SC(=Nc3ccccc3)N(CCc3c[nH]c4ccccc34)C2=O)ccc1OC(C)C(=O)O (stereo not drawn)	?	?	1%	0%
Cc1cccc(C(=O)NC(=S)Nc2ccccc2C(F)(F)F)c1	?	5.6µM*	4.5µM*	4%
COc1cccc(-c2ccc(NC(=O)C3CCCN(Cc4nccn4C)C3)cc2)c1 (stereo not drawn)	.	?	5µM*	-1%
O=c1c(-c2ccc(Cl)cc2)nc2cnc(N3CCNCC3)nc2n1-c1ccccc1	.	-11%	-12%	.
CC(C)c1ccc(C2CC(=O)c3cnc(NC(=O)c4ccco4)nc3C2)cc1 (stereo not drawn)	.	-4%	0%	-1%
C/C(=N\NC(=O)c1cccs1)c1ccc(C(=O)O)s1	.	2%	17%	0%
Cc1cccc(CNc2ncncc2-c2cccc(NS(C)(=O)=O)c2)c1	.	1%	-35%	.
O=C(CCn1cnc(-c2ccccc2)c1-c1ccccc1)N/N=C/c1ccc(O)cc1	-10%	-7%	45%	0%
Cc1ccc(C2N(c3nccs3)C(=O)C3CCCN32)cc1 (stereo not drawn)	5%[46.1 µM]	-16%	13µM*	1%
CC(=O)c1ccc(N2CCN(C(=S)Nc3cccc(F)c3)CC2)cc1	-16%[46.1 µM]	-15%	14µM*	0%
COc1ccc(C)cc1NC(=O)NNC(=O)c1cc2ccccc2cc1O	.	-5%	-19%	0%
COc1ccc(CNC(=O)CS(=O)Cc2nc(-c3ccc(OC)c(OC)c3)oc2C)cc1 (stereo not drawn)	.	1%	1%	-1%
C=CCNc1sc(C(=O)c2ccccc2)c(N)c1-c1nc2ccccc2s1	?	16µM*	4.5µM*	0%
C/C(CCC(=O)OC[C@@H]1O[C@H](C#Cc2ccccc2)C=C[C@@H]1Oc1ccc(C)cc1)=N/OC[C@@H](C)[C@H](OCc1ccccc1)C(C)C	.	0%[10 µM]	0%[10 µM]	.
Cc1ccc2[nH]c(=O)c(CN(Cc3ccc4c(c3)OCO4)Cc3nnnn3C3CCCC3)cc2c1	13µM*	-20%	22%	.
Cc1nc2cc(NC(=O)NC(C)(C)C)ccc2n1C	4%	-2%	-5%	0%
O=C(NC(=S)NCCOCc1ccc(Cl)cc1)c1cccnc1	-3%	18µM*	11µM*	0%
CCN=C1NN=C(c2cc(C)n(Cc3ccco3)c2C)CS1	-11%	?	0.28µM*	0%
CCCCC(=O)N/N=C/c1ccc(Sc2cccc3cccnc23)o1	?	11µM*	5.6µM*	0%
Cc1ccc(-c2cc(C(=O)N/N=C/c3ccc([N+](=O)[O-])o3)c3ccccc3n2)o1	.	?	13µM*	-1%
CNC(=S)N/N=C/c1ccc(N(C)C)cc1	?	7.1µM*	1.6µM*	13%
COc1ccc(-c2nn(CCC#N)cc2C(=O)Nc2cccc(C(=O)O)c2)cc1OC	.	2%	-17%	10%
COc1cc(CN2CCCCCC2)cc(OC)c1	.	-4%	8%	0%
O=C(CCCOc1ccccc1)NC(=S)Nc1ccccc1	-15%	?	10µM*	0%
O=C(NNC(=O)C12CC3CC(CC(C3)C1)C2)c1cnccn1	25%	?	?	0%

Assay outcomes (PubChem)
